In all, about 4,100 compounds went through this assay and about 1,600 (39%) were called active. Roughly 25% stayed inconclusive and do not appear here. Calls come from the whole dose curve; as a rule, active = well fitted inhibition curve with a large enough effect; inconclusive = small, poorly fitted or top-dose-only effect; inactive = no such curve, though single readings can be large or run the other way. The list shows a part of the results.
Potency is the fitted concentration of half-maximal effect.

The assay is described as follows: qHTS Validation assay for Inhibitors of Plasmodium falciparum Dd2 growth in vitro. Note: nearly all actives have a fitted effect of over 70% in size. The following applies: P. falciparum Dd2 in RBCs, SYBR Green growth, 72 h; series mostly up to 28.7 µM. The method in brief: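 P. falciparum Dd2-infected red blood cells (2.5% hematocrit, 0.3% parasitemia) grown 72 h at 37 °C under 5% O2 with compounds in a titration, 29 uM to 0.5 nM final. Growth read as SYBR Green-1 fluorescence after ~16 h lysis; artesunate 300 nM as positive control.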
Turning to `NC1CCCCN(C(=O)CCc2n[nH]c3c2CCCC3)C1` (stereo unspecified), the Potency result was “inactive”.

For `COc1cccc(-c2cc3c(=O)n(CCNC(=O)COc4ccc(F)cc4)ccn3n2)c1`, the Potency entry is “inactive”.

As for `CCOc1ccccc1NC(=O)Cn1c(-c2ccc(Cl)cc2)noc1=O`, the Potency was 5.96 µM (active).

Consider `CCOC(=O)c1nnn(-c2nonc2N)c1-c1ccc(Br)cc1`, for which the Potency is 2.66 µM (active).

Take `COc1ccc(CN2C(=O)C(C)N(C(=O)c3c(F)cccc3F)c3ccccc32)cc1` (stereo unspecified): the Potency is 7.5 µM (active).

In the case of `CC(C)(C)CN[C@H]1C[C@@H](Cc2cc(CN3CCOCC3)on2)C1(C)C`, the Potency result is “inactive”.

In the case of `CC(C)c1ccc(OCC(=O)NC2CCCC2)cc1`, the Potency entry is “inactive”.

On to `Cc1ccc(C)c(-n2c(-c3ccc(Br)cc3)csc2=NC(=O)c2ccccc2F)c1`, for which the Potency was 4.73 µM (active).

As for `O=C(COC(=O)c1cccc(Br)c1)NCCNC(=O)COC(=O)c1cccc(Br)c1`, the Potency entry is “inactive”.

On to `Cc1nn2c(c1-c1ccccc1-c1ccccc1)N(Cc1ccc(O)cc1)CCC2`, for which the Potency is 0.485 µM (active).

Take `O=c1cc(-c2ccncc2)oc2c(-c3ccccc3O)nccc12`: the Potency entry was “inactive”.

For the compound `COc1ncccc1-c1nc(-c2c(C)noc2C)cc2c1cc(-c1ccccc1)n2C`, the Potency was 13.7 µM (active).

For the compound `O=S(=O)(c1ccc2ccccc2c1)N1CCN(C(=S)Nc2ccccc2F)CC1`, the Potency is 4.22 µM (active).

In the case of `CCOC(=O)c1nnn(-c2nonc2N)c1-c1ccc(Cl)cc1`, the Potency was 5.31 µM (active).

As to `CCOC(=O)c1nnn(-c2nonc2N)c1-c1ccc(C)cc1`, the Potency was 5.31 µM (active).

Turning to `CCc1ccc(NC(=O)N2CC(C(=O)N(C)C)C3(CCOCC3)C2)cc1` (stereo unspecified), the Potency entry was “inactive”.

For the compound `CC(C)C(=O)NCC1CN(Cc2ccccc2)C(=O)c2c(ccnc2-c2ccc(OCC(=O)O)cc2)O1` (stereo unspecified), the Potency is 2.11 µM (active).

On to `CCOC(=O)c1c(NC(=O)COc2ccc(F)cc2)sc2c1CCC(C)C2` (stereo unspecified), for which the Potency entry is “inactive”.

Turning to `O=c1cc(CSc2ccc(Cl)cc2)nc(-c2ccccn2)[nH]1`, the Potency was 5.96 µM (active).

Turning to `COc1ccccc1CNCC(O)(c1ccc(Cl)cc1)c1ccc(Cl)cc1`, the Potency is 1.5 µM (active).

With `CCCSc1ccc([C@H]2N[C@@](Cc3ccccc3)(C(=O)OC)[C@H]3C(=O)N(CC)C(=O)[C@@H]23)cc1`, the Potency was 5.31 µM (active).

For the compound `O=C1CCC2(CCCO2)CCN1Cc1ccccc1` (stereo unspecified), the Potency entry is “inactive”.

Regarding `COc1cc(Cn2nnc3ccccc32)cc(Br)c1O`, the Potency result was “inactive”.

As to `COC(=O)[C@@H]1Cc2ncn(C(C)C)c2CN1S(=O)(=O)c1cccc(C(F)(F)F)c1`, the Potency entry is “inactive”.

As for `COc1ccc(-c2cc3c(=O)n(CCNC(=O)c4cc(OC)cc(OC)c4)ccn3n2)cc1`, the Potency result is “inactive”.

Regarding `CN(C)C(=O)c1cccnc1OC1CCN(CCc2ccccc2)CC1`, the Potency entry was “inactive”.

On to `COc1ccc(-c2ccccc2NC(=O)C2CCCN(Cc3c(O)cccc3OC)C2)cc1` (stereo unspecified), for which the Potency is 2.11 µM (active).

Turning to `COc1ccc(CCNc2ncnc3c2cnn3-c2ccc(F)cc2)cc1`, the Potency result was “inactive”.

Turning to `CC1=C(C(=O)Nc2ccc(C)cc2C)C(c2ccc(Br)cc2)n2ncc(C(=O)Nc3cccc(C)c3)c2N1` (stereo unspecified), the Potency is 3.35 µM (active).

For the compound `COc1ccc(CNC(=O)C2=C(C)C(=O)OC23CCC(C)CC3)cc1` (stereo unspecified), the Potency entry was “inactive”.

`CC(C)NC(=O)N1CCCC(Cn2c(C3CC3)nc3cccnc32)C1` (stereo unspecified): the Potency result is “inactive”.

As for `O=C(Nc1ccccc1)N1CCC(N2CC(OCC3CC3)C23CCOCC3)CC1` (stereo unspecified), the Potency result was “inactive”.

With `CCN1CCN(C(=O)c2ccc3c(c2)N(Cc2c(F)cccc2Cl)C(=O)c2ccccc2S3)CC1`, the Potency was 0.0084 µM (active).

Consider `O=C(Nc1cccc(C(F)(F)F)c1)C1CCN(S(=O)(=O)c2cccc3nsnc23)CC1`, for which the Potency result is “inactive”.

Regarding `COc1ccccc1C1CC(c2ccccc2)=NN1C(=O)c1ccccc1` (stereo unspecified), the Potency was 2.37 µM (active).

As to `CCn1nnc(NC(=O)c2ccc(C(C)(C)C)cc2)n1`, the Potency was 9.44 µM (active).

For the compound `Cc1nc2ccc(NC(=O)c3cc(S(=O)(=O)N(C)c4ccccc4)ccc3Cl)cc2s1`, the Potency is 0.842 µM (active).

Turning to `Cc1ccc(C(=O)N2CCCN(c3cc(-c4ccc(Br)cc4)[nH]n3)CC2)cn1`, the Potency entry was “inactive”.

As for `CN1c2cc(C(=O)NCc3ccc(F)cc3)ccc2C(=O)N2CCCCCC21` (stereo unspecified), the Potency entry is “inactive”.

As to `COc1cccc(NC(=O)CN(C)C(=O)c2ccc(-c3cccc(C(F)(F)F)c3)o2)c1`, the Potency was 0.596 µM (active).

With `CC1CCc2cc(F)ccc2N1C(=O)CSc1nnc2c(n1)[nH]c1ccc(F)cc12` (stereo unspecified), the Potency is 8.41 µM (active).

As for `O=C([C@@H]1C[C@H](F)CN1C(=O)Nc1cccc(Cl)c1)N1CCCCC1`, the Potency result is “inactive”.

In the case of `COc1ccc(CN2CCCC3(CNc4ccccc4[S+](=O)([O-])N3)C2)cc1` (stereo unspecified), the Potency result is “inactive”.

With `CC1CCN(c2nc3ccc(C(=O)O)cc3s2)CC1`, the Potency result is “inactive”.

Take `Cc1noc(C)c1S(=O)(=O)NCC(=O)N1CCCCCCNC(=O)CC1c1ccccc1` (stereo unspecified): the Potency entry was “inactive”.

In the case of `Cn1c(SCC(=O)N2c3ccccc3CCc3ccccc32)nnc1-c1cc2ccccc2cc1O`, the Potency is 8.41 µM (active).

As for `O=C(NCCNc1ccnc2cc(Cl)ccc12)c1ccccc1F`, the Potency was 1.68 µM (active).

For the compound `CC(C)c1ccc(NC(=O)CSc2nc(=O)n(Cc3ccccn3)c3c2CCC3)cc1`, the Potency result is “inactive”.

As to `CCC(=O)N(C1=C(NC(C)C)C(=O)c2ccccc2C1=O)C(C)C`, the Potency is 2.37 µM (active).

As to `CCN(c1ccccc1)S(=O)(=O)c1ccc(NC(=O)c2cc(=O)c3cc(C)ccc3o2)cc1`, the Potency entry was “inactive”.

As to `CN1C2CCC1/C(=C\c1ccccc1)C(=O)/C2=C\c1ccccc1`, the Potency was 2.11 µM (active).

Regarding `CCN(C(=O)CSc1nc(-c2ccc(C(C)C)cc2)no1)c1cccc(C)c1`, the Potency was 1.06 µM (active).

For the compound `O=C(Nc1ccc(Br)cc1)c1ccc(F)c(S(=O)(=O)NC2CCCCCC2)c1`, the Potency is 9.44 µM (active).

In the case of `CC(O)CNCCNCc1c(OCc2ccccc2)ccc2ccccc12` (stereo unspecified), the Potency was 8.41 µM (active).

For `Cn1nc(-c2nncn2CC2CC2)c2c1CCN(C(=O)c1[nH]nc3c1COc1ccccc1-3)C2`, the Potency result is “inactive”.

In the case of `S=C(NCc1ccccc1)N1CCn2cccc2C1c1cccnc1` (stereo unspecified), the Potency is 9.44 µM (active).

With `Cc1ccc(-c2cc(C(F)F)n3ncc(C(=O)N4CCCCC4c4cccnc4)c3n2)cc1` (stereo unspecified), the Potency is 2.37 µM (active).

With `O=C(Nc1ccc([C@@H](O)[C@H]2COCC(=O)N2Cc2ccc(F)cc2)cc1)c1ccc2c(c1)OCO2`, the Potency result was “inactive”.

Regarding `Cc1ccc(S(=O)(=O)NC[C@H]2O[C@H](Cc3cc(-c4cccc(O)c4)on3)CC[C@@H]2O)cc1`, the Potency result was “inactive”.

For `Cc1cccc(C(=O)NC2CCN(c3cnn(C)c(=O)c3)CC2)c1`, the Potency entry was “inactive”.

Consider `Oc1ccc(CN2CCCCC2)nc1-c1ccccc1`, for which the Potency was 0.531 µM (active).

Regarding `CCc1cccc(-n2c(=O)c3cccnc3n2CC(=O)NCc2ccccc2)c1`, the Potency is 1.68 µM (active).

Consider `Cc1noc(C)c1NC(=O)N1CCC(c2n[nH]c(=O)n2-c2ccccc2)CC1`, for which the Potency entry is “inactive”.

`CN1C(=O)CS(=O)(=O)C12CCN(C(=O)c1cc(F)ccc1Cl)CC2`: the Potency entry was “inactive”.

As to `CCCCCCC(O)(c1ccc(OC)cc1)C(CN1CCOCC1)c1ccccc1` (stereo unspecified), the Potency was 4.22 µM (active).

For the compound `CCOC(=O)c1nnn(-c2nonc2N)c1-c1ccc(OC)cc1`, the Potency is 5.31 µM (active).

On to `CC(Oc1ccc(F)cc1)C(=O)Nc1cc(C(F)(F)F)ccc1-n1cncn1` (stereo unspecified), for which the Potency is 1.68 µM (active).

With `COc1ccc(CCNC(=O)CCc2c(C)nc3c(c(C)nn3-c3ccc(C)c(C)c3)c2C)cc1OC`, the Potency was 0.668 µM (active).

Regarding `CC(C)(C)n1nnnc1C(c1cccnc1)N(Cc1ccccc1)Cc1ccco1` (stereo unspecified), the Potency was 5.31 µM (active).

Take `OC[C@H]1CCN(Cc2ccc(-c3cccc(Cl)c3Cl)o2)C[C@@H]1O`: the Potency result is “inactive”.

With `O=C(Nc1ccc(Cl)cc1)c1nc2c(o1)CCN(Cc1ccc(F)cc1F)CC2`, the Potency entry was “inactive”.

For the compound `O[C@]1(c2ccccc2)CCN(Cc2ccncc2)C[C@H]1N1CCCC1`, the Potency was 9.44 µM (active).

For the compound `CNC(=O)CCn1ncc2cc(OCc3ccccc3-c3ccccc3OC)ccc21`, the Potency was 15.3 µM (active).

`COc1cccc(Nc2ccc3c(n2)C(C)(C(=O)NC2CCN(C)CC2)CN(C)C3)c1` (stereo unspecified): the Potency was 17.2 µM (active).

Take `COC(=O)[C@]1(C)CCC[C@@]2(C)C3CC[C@@]4(C)C[C@]3(CCC21)CC(=O)N4Cc1ccc(OC)cc1` (stereo partly specified): the Potency is 3.76 µM (active).

Turning to `OCc1cccc(-c2ccc3ncc(Nc4ccc(OCCN5CCCC5)cc4)n3n2)c1`, the Potency was 3.44 µM (active).

Take `CCC(=O)C1=C(c2ccc(OC)c(OC)c2)N(C(=O)CC)n2c(CC)nnc2S1`: the Potency is 4.73 µM (active).

For the compound `COc1ccc(-c2nn(-c3ccc(F)cc3)c(OC(C)=O)c2-c2ccc(NC(C)=O)cc2)cc1OC`, the Potency is 15 µM (active).

As to `COCc1nncn1C1CCN(C(=O)c2ccc(C)c(C)c2)CC1`, the Potency result was “inactive”.

On to `COc1ccc(C2C=C(c3ccc(Cl)cc3)Nc3nc(-c4ccc(Cl)cc4)nn32)cc1` (stereo unspecified), for which the Potency was 0.237 µM (active).

As to `O=C(Nc1ccc2c(N3CCOCC3)ncnc2c1)c1cccc(Cl)c1`, the Potency is 4.73 µM (active).

As for `COc1cc(SC)ccc1C(=O)N[C@H]1CCN2C(=O)N(c3ccc(Cl)cc3)C(=O)[C@@H]2C1`, the Potency result is “inactive”.

Turning to `CCOC(=O)Cn1c2c(c(=N)c3c1CCC3)CCC2`, the Potency entry was “inactive”.

Turning to `CC(C)(C)CC(C)(C)c1ccc(O)c(CN2CCN(CCC#N)CC2)c1`, the Potency is 0.842 µM (active).

In the case of `CCOC(=O)c1ccc(NC2=CC(c3ccc(F)cc3)N(c3ccc(C(=O)OCC)cc3)C2=O)cc1` (stereo unspecified), the Potency is 8.41 µM (active).

For the compound `CCCCOc1ccc(NC2=NC3(CCCCC3)N=C(N)N2)cc1`, the Potency was 8.41 µM (active).

Turning to `Cc1ccc(N(C)C2=NC(=O)CS2)cc1Cl`, the Potency was 9.44 µM (active).

For `Cc1noc(-c2ccn3c(CNC(=O)c4ccncc4)nnc3c2)n1`, the Potency result is “inactive”.

`CC(Oc1ccc(F)cc1)C(=O)Nc1cc(Cl)ccc1-n1cncn1` (stereo unspecified): the Potency is 6.68 µM (active).

For `CCN(CC)CCC(c1ccc(OC)cc1)c1c(O)cc(OC)cc1OC` (stereo unspecified), the Potency was 6.68 µM (active).

On to `Cn1cccc1CN1CCn2c(nnc2-c2ccccc2)C1`, for which the Potency entry is “inactive”.

(Values after PubChem BioAssay AID1347416 (National Center for Advancing Translational Sciences (NCATS), 2020).)
